The source of these data is PubChem BioAssay (NCI).

Holding throughout (assay): NCI-60 one-dose screen, 48 h (100 = growth as untreated, 0 = no growth, -100 = all killed)
Holding throughout (settings): 10 µM unless noted

Experiment [1] concerns DU-145 prostate.
Experiment [2] deals with K-562 leukemia.
For experiment [3], the system named is MALME-3M melanoma.
For experiment [4], the system named is MDA-MB-231 breast.
Experiment [5] has as its system RXF 393 renal.
In experiment [6] the test system is SF-268 CNS.
Experiment [7] deals with SF-295 CNS.
Experiment [8] deals with SF-539 CNS.
Experiment [9] deals with UACC-257 melanoma.
The subject of experiment [10] is M14 melanoma.
The subject of experiment [11] is HCT-15 colon.
Experiment [12] relates to HT29 colon.
Experiment [13] concerns SNB-75 CNS.
Experiment [14] has as its system SNB-19 CNS.
For experiment [15], the system named is U251 CNS.
Experiment [16] relates to PC-3 prostate.
Experiment [17] concerns SK-MEL-5 melanoma.
The test system of experiment [18] is UACC-62 melanoma.
Experiment [19] deals with LOX IMVI melanoma.
Experiment [20] deals with SK-MEL-28 melanoma.

About 83,000 compounds went through this panel and 20% of them were active in at least one assay; those are over-represented in the sample as a whole.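 Negative percent growth values reflect cell death: -40 means 40% of the cells present at the start died, and -100 means all died.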 Values without a mark were called inactive. Activity calls are given as the source filed them. Rule for the calls: active = growth percent below 10; inactive = the rest.

`CC(C)=CC/C=C(/C)[C@H]1CC[C@]2(C)[C@@H]1CC[C@@H]1[C@@]3(C)CCCNC(C)(C)[C@@H]3CC[C@]12C`: the growth in experiment [1] is -78.7% [100 µM] (active); in experiment [2], -19.2% [100 µM] (active); in experiment [3], -78.9% [100 µM] (active); in experiment [4] it was -74.7% [100 µM] (active); in [5] it was -70.1% [100 µM] (active); in experiment [6], -48% [100 µM] (active). Besides, the growth was -77.8% [100 µM] (active) in experiment [7]; -86% [100 µM] (active) in experiment [8]; -72.3% [100 µM] (active) in [9]; -58.6% [100 µM] (active) in experiment [10]; -53.6% [100 µM] (active) in experiment [11]; -64.7% [100 µM] (active) in experiment [12]. Moreover, the growth in [13] is -84.4% [100 µM] (active); in experiment [14] it was -63.1% [100 µM] (active); in experiment [15], -63.3% [100 µM] (active); in experiment [16], -65% [100 µM] (active); in [17], -71.2% [100 µM] (active); in [18] it was -95.2% [100 µM] (active). Further, the growth in [19] was -46% [100 µM] (active); in experiment [20], -87.1% [100 µM] (active).

`COc1cc(-c2cc(-c3ccc(Nc4ncnc5cc(Cl)ccc45)cc3)nc(N3CCCCC3)n2)cc(OC)c1OC`: the growth in experiment [1] is 102%; in experiment [2], 92.3%; in experiment [3], 95.1%; in [4], 92%; in experiment [5], 106%; in experiment [6] it was 88.4%. Moreover, the growth in [7] is 104%; in experiment [8], 93.6%; in experiment [9] it was 111%; in [10], 106%; in experiment [11] it was 99.5%; in experiment [12] it was 87.7%. Further, the growth is 108% in [13]; 100% in experiment [14]; 98.9% in experiment [15]; 88.1% in experiment [16]; 97.7% in experiment [17]; 95.5% in experiment [18]. In addition, the figures for the growth in [19] and in experiment [20] were 97.3% and 108%, respectively.

With `O=C1Nc2ccccc2/C1=C/C(=O)c1ccc(N2CCCC2)cc1`, the growth in experiment [1] is 12.3%; in experiment [2], 14.3%; in [3] it was 39.3%; in [4] it was 47.2%; in experiment [5], 20.6%; in experiment [6], 21.9%. Besides, the growth in [7] is 68.8%; in experiment [8], 4.58% (active); in [9], 78.1%; in experiment [10], 108%; in experiment [11] it was 23.1%; in experiment [12], -9.76% (active). Besides, the growth in experiment [13] is 23.3%; in experiment [14] it was 57.2%; in [15], 4.98% (active); in experiment [16] it was 38.2%; in experiment [17] it was 65.2%; in [18] it was 34.5%. The growth in experiment [19] was -17% (active); in experiment [20], 76.5%.

As to `O=C(Nc1cccc2ccccc12)c1cc2ccccc2cc1O`, the growth in experiment [1] is 25.7%; in experiment [2], 14.7%; in experiment [3], -12.3% (active); in experiment [4], -22.1% (active); in experiment [5] it was 22.7%; in [6] it was 23.8%. In addition, the growth in [7] is 6.2% (active); in experiment [8], 17.7%; in experiment [9], 5.69% (active); in experiment [10] it was 32.2%; in experiment [11], 19.1%; in [12], 68.9%. The growth is 12.8% in experiment [13]; 22.9% in experiment [14]; 8.21% (active) in experiment [15]; 2.08% (active) in experiment [16]; -57.3% (active) in [17]; 17.4% in [18]. Further, the results for the growth in [19] and in experiment [20] were 13.7% and 45.7%, respectively.

Consider `CCCCCn1c(C)cc(/C=C\c2ccc3cc(C)ccc3[n+]2C)c1C`, for which the growth in [1] was -52.3% (active); in [2], 9.64% (active); in experiment [3] it was -67.5% (active); in [4], -46.8% (active); in experiment [5], -60.8% (active); in [6], -61% (active). The growth was -90.9% (active) in [7]; -85.8% (active) in experiment [8]; -99.1% (active) in [9]; -71.2% (active) in experiment [10]; -12% (active) in experiment [11]; -61.8% (active) in [12]. The growth in experiment [13] is -94.4% (active); in [14] it was -89.8% (active); in experiment [15], -93.9% (active); in [16] it was -47.9% (active); in [17], -95.7% (active); in experiment [18] it was -89.8% (active). The growth in experiment [19] was -72.4% (active); in experiment [20], -87.1% (active).

With `C#CCNC(=O)CC[C@@H](C)[C@H]1CC[C@H]2[C@@H]3CC[C@@H]4CC(=O)CC[C@]4(C)[C@H]3CC[C@]12C`, the growth was -38.1% [100 µM] (active) in experiment [1]; 4.55% [100 µM] (active) in experiment [2]; -82.2% [100 µM] (active) in experiment [3]; -78% [100 µM] (active) in experiment [4]; -76.1% [100 µM] (active) in experiment [5]; -20.4% [100 µM] (active) in experiment [6]. Moreover, the growth was -51.3% [100 µM] (active) in experiment [7]; -82.6% [100 µM] (active) in experiment [8]; -0.129% [100 µM] (active) in experiment [9]; -22.4% [100 µM] (active) in [10]; 1.91% [100 µM] (active) in [11]; -25% [100 µM] (active) in experiment [12]. The growth was -58.3% [100 µM] (active) in experiment [13]; 14.8% [100 µM] in experiment [14]; -43.4% [100 µM] (active) in [15]; -14.6% [100 µM] (active) in experiment [16]; -86.5% [100 µM] (active) in [17]; -74% [100 µM] (active) in experiment [18]. The growth in experiment [19] was -71.6% [100 µM] (active); in experiment [20], -84.4% [100 µM] (active).

As for `CO[C@H]1CC[C@@]2(C)C(=CC[C@H]3[C@@H]4C[C@H](O)C[C@@]4(C)CC[C@@H]32)C1`, the growth is 42.1% in [1]; 20.7% in [2]; 52.1% in [3]; 56.2% in experiment [4]; 58.5% in [5]; 49.2% in experiment [6]. The growth in [7] is 40.8%; in experiment [8] it was 38%; in experiment [9], 65.2%; in experiment [10] it was 36.6%; in experiment [11], 36.4%; in [12], 69%. Also, the growth in experiment [13] is 32.8%; in [14] it was 55.3%; in [15], 38.6%; in [16], 68.3%; in experiment [17], 30.9%; in experiment [18], 42.6%. Besides, the growth is 48.7% in [19] and 68.5% in experiment [20].
